From PubChem BioAssay (NCI)
Values joined by “and” are separate entries in the source; they are usually repeats but may differ in a detail not shown here. Equal values may be shown once. About 83,000 compounds went through this panel and 20% of them were active in at least one assay; those are over-represented in the sample as a whole.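 Single-concentration screen, 48 h exposure, 96-well plates. Endpoint: percent growth. Below 10 = active.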 Active and inactive are the calls of the source. Where a SMILES comes first, the peptide text is derived from it. [ ]: non-standard residue; d: D form. ξ: configuration not given here. ξV = CC(C)C(N)C(=O)O

tested on: U251 CNS; test: NCI-60 one-dose screen, 48 h (100 = growth as untreated, 0 = no growth, -100 = all killed); conditions: 0.0025 µM
Procedure: Growth inhibition of the U251 human tumor cell line is measured as a screen for anti-cancer activity. Cells are grown in 96 well plates and exposed to the test compound for 48 hours. Compounds are tested at a single concentration, which is 10^-5 M for most compounds. The reported endpoint is percent growth (GI% or GIPRCNT), where numbers from 0 - 100% represent growth inhibition, and numbers from -100% - 0 represent cell death. For example, a value of 40 represents 60% growth inhibition. A value of 0 means no net growth occurred over the course of the experiment. A value of -40 indicates 40% of cells at the beginning of the experiment died by the end of the experiment. A value of -100 means all cells are dead at the end of the experiment.
NCI-60 Human Tumor Cell Lines Screen was performed using the standard one-dose NCI protocol, which is described in more detail at https://dtp.cancer.gov/discovery_development/nci-60/default.htm.
Compounds with GIPRCNT values below 10 were considered active. Activity score was based on GIPRCNT using the following formula: […]
Score is 0 for GIPRCNT values of 100 or above, 50 for GIPRCNT values of 0, and 100 for GIPRCNT values of -100.

| SMILES | growth |
| --- | --- |
| COc1cccc2c1C(=O)c1c(O)c3c(c(O)c1C2=O)C[C@@](O)(C(=O)CO)C[C@@H]3OC1CC(N)C(O)C(C)O1 (stereo not given in full) | 83.6% (inactive) |

same assay, conditions: 2.5 µM

| SMILES | growth |
| --- | --- |
| COc1cccc2c1C(=O)c1c(O)c3c(c(O)c1C2=O)C[C@@](O)(C(=O)CO)C[C@@H]3OC1CC(N)C(O)C(C)O1 (stereo not given in full) | 16.4% (inactive) |

same assay, conditions: 10 µM

| SMILES | growth |
| --- | --- |
| COc1cccc2c1C(=O)c1c(O)c3c(c(O)c1C2=O)C[C@@](O)(C(=O)CO)C[C@@H]3OC1CC(N)C(O)C(C)O1 (stereo not given in full) | 9.22% (active) |

same assay, conditions: 10 µM unless noted

| SMILES | growth |
| --- | --- |
| NNc1ccc2ccccc2c1 | 103% (inactive) and 101% (inactive) |
| CN(C)C(=S)SC(=S)N(C)C | 96.1% (inactive) and 97.1% (inactive) |
| CCCCCC(C)c1ccc(O)c(C)c1 (stereo not given) | 107% (inactive) |
| O=C1C=CC(=CC=C2C=CN(CCCCCCCCCCCO)C=C2)C=C1 | 25% (inactive) |
| CCCC1CCC(=C2C(=O)CCC2=O)O1 (stereo not given) | 102% (inactive) and 98.5% (inactive) |
| O=[N+]([O-])C1=C(c2ccccc2)SC=C(c2ccccc2)S1 | 51.5% (inactive) |
| OC(CN1CCCC2CCCCC21)c1cc2ccccc2c2ccccc12 (stereo not given) | 28.2% (inactive) |
| COC(=O)C1C(O)C(C)C(O)C(C)C=C(C)C2=C3C(=C(C)C(=O)c4c(O)c(c(C)c(OC(C)=O)c43)NC(=O)C(C)=C/C=C\C(C)C(O)C(C)C1O)OCO2 (stereo not given) | 110% (inactive) |
| COc1cccc2c1C(=O)c1c(O)c3c(c(O)c1C2=O)C[C@@](O)(C(C)=O)C[C@@H]3OC1CC(N)C(O)C(C)O1 (stereo not given in full) | 3.16% (active) |
| CC(=O)Nc1cc(C)ccc1C | 101% (inactive) |
| COC1OCC(O)C(O)C1O (stereo not given) | 94.5% (inactive) |
| Nc1nc(=S)c2ncn(C3OC(CO)C(O)C3O)c2[nH]1 (stereo not given) | 105% (inactive) and 54.1% (inactive) |
| O=C(O)COc1ccc(OCC(=O)O)cc1 | -0.509% (active) |
| CSC1SCC2C(=O)N(C)C(C(C)C)C(=O)OCC(NC(=O)c3cnc4ccccc4n3)C(=O)NC(C)C(=O)N(C)C1C(=O)N(C)C(C(C)C)C(=O)OCC(NC(=O)c1cnc3ccccc3n1)C(=O)NC(C)C(=O)N2C (stereo not given) | 5.23% (active) |
| CCN1/C(=C/C=C/C=C/c2sc3ccccc3[n+]2CC)Sc2ccccc21 | -6.94% (active) |
| Cc1cc(NS(=O)(=O)c2ccc(N=Nc3cc(N=Nc4ccc(S(=O)(=O)Nc5cc(C)nc(C)n5)cc4)c4c(NC(=O)C(Cl)Cl)cccc4c3OC(=O)C(Cl)Cl)cc2)nc(C)n1 (tested in a mixture with another compound) | 97.5% (inactive) and 97.7% (inactive) |
| Cc1cc(O)c(C(C)C)cc1Cl | 101% (inactive) |
| CN1CCN(CCCN2c3ccccc3Sc3ccc(C(F)(F)F)cc32)CC1 | 27.9% (inactive) |
| CC[N+](CC)=c1ccc2nc3c(cc(N)c4ccccc43)oc-2c1 | -76.1% (active) |

| SMILES | growth |
| --- | --- |
| O=C(/C=C/c1ccccn1)c1ccccc1 | -31.4% (active) |
| Cc1nc(N=C(N)N)nc2ccc3ccccc3c12 | -17% (active) |
| C[n+]1c2cc(N)ccc2cc2ccc(N)cc21 | 1.21% (active) [middle of 4 runs] |
| CCCCCCCCCCSC(=N)N | 5.37% (active) |
| CCCCCCCCCCCCSC(=NC)NC | 8.04% (active) and 34.5% (inactive) |
| O=C1NC(=O)c2cc([N+](=O)[O-])ccc21 | 109% (inactive) |
| Nc1ccc2cc3ccc(N)cc3nc2c1 | 104% (inactive) and 8.67% (active) |
| Nc1c2ccccc2nc2ccccc12 | 6.74% (active) and 26.5% (inactive) and 34.7% (inactive) |
| NNc1c2ccccc2nc2ccccc12 | 48% (inactive) |
| Clc1ccc(/C=C/c2ccccn2)c(Cl)c1 | 79.1% (inactive) |
| COc1c(O)cc2oc3cc(O)c(CC=C(C)C)c(O)c3c(=O)c2c1CC=C(C)C | 47.9% (inactive) |
| CC(C)C(NC(=O)CN)C(=O)O (stereo not given) (H-Gly-[ξV]-OH) | 102% (inactive) and 98.9% (inactive) |
| Oc1ccc(N=Nc2ccccn2)c(O)c1 | 24.2% (inactive) |
| CO[C@H](C(=O)[C@@H](O)[C@@H](C)O)[C@@H]1Cc2cc3cc(OC4CC(OC5CC(O)C(O)C(C)O5)C(O)C(C)O4)c(C)c(O)c3c(O)c2C(=O)[C@H]1OC1CC(OC2CC(OC3CC(C)(O)C(O)C(C)O3)C(O)C(C)O2)C(O)C(C)O1 (stereo not given in full) | 9.37% (active) |
| CCO/C=C1\SC(=S)N(c2cccc(O)c2)C1=O | 102% (inactive) |
| Clc1cc(Cl)c(Cl)nn1 | 81.1% (inactive) |
| CCC(C)(C)c1cc(O)c(C(C)(C)CC)cc1O | 30.4% (inactive) |
| OCC(O)C(O)C(O)C(/C=N/Nc1ccccc1)=N/Nc1ccccc1 (stereo not given) | 90.9% (inactive) |
